In PubChem BioAssay (Tox21):
Results filed as inconclusive are left out. The source made the active and inactive calls. Unless noted, the call rests on the fitted dose curve; in most records, active means well fitted curve in the direction sought with a large enough effect in the repeat runs; inconclusive means weak or mixed curves; inactive means no such curve, though single readings can be large; an effect the other way counts as inactive or inconclusive.

Experiments:
[1] = biological target: Retinoic acid receptor RXR-alpha (Homo sapiens) (UniProt P19793); assay: qHTS assay to identify small molecule agonists of the RXR signaling pathway (AID 1159527; calls by dose curve; further: nearly all actives have a fitted effect of over 35% in size; further: potency means the concentration at half of the fitted maximal effect); conditions: HEK293T RXRa-UAS-bla, beta-lactamase ratio, 16 h; series mostly up to 76.8 µM
Method in brief: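 Read-out: beta-lactamase FRET ratio (405 nm excitation, 460 and 530 nm emission) after 2 hr substrate loading at room temperature. Cells were RXR-alpha-UAS-bla HEK 293T treated with compounds for 16 hr in 2% charcoal-stripped FBS medium.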

[2] = qHTS assay to identify small molecule agonists of the RXR signaling pathway - cell viability counter screen (AID 1159529); conditions: RXR-alpha-bla HEK293T viability, CellTiter-Glo, 16 h; series mostly up to 76.8 µM; further: nearly all actives have a fitted effect of over 50% in size; further: potency means the concentration at half of the fitted maximal effect
Method in brief: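 HEK 293T RXRa-bla cells, 2% CS-FBS; 5 h settle; cpd 16 h 37 C, 5% CO2; CellTiter-Glo 30 min RT, luminescence. Tetraoctyl ammonium bromide as positive control.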

[3] = qHTS assay to identify small molecule antagonists of the retinoid acid receptor (RAR) signaling pathway - cell viability counter screen (AID 1159551); conditions: C3RL4 cells viability, ATP luminescence (CellTiter-Glo), 6 h; series mostly up to 92.4 µM; further: nearly all actives have a fitted effect of over 35% in size
Method in brief: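 C3RL4 RARE-luciferase line; cpds + retinol 1 uM final, 6 h, 37 C/5% CO2; CellTiter-Glo ATP luminescence, 30 min RT.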

[4] = qHTS assay to identify small molecule antagonists of the retinoic acid receptor (RAR) signaling pathway (AID 1159552; further: nearly all actives have a fitted effect of over 50% in size); conditions: C3RL4 RARE luciferase reporter, retinol-stimulated, 6 h; series mostly up to 92.4 µM
Method in brief: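 Cells of the C3RL4 line were seeded, incubated overnight, then dosed with compounds in DMSO followed immediately by retinol (1 uM final). Six hours later luciferase detection reagent went in; signal was measured after 30 min at RT.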

[5] = qHTS assay to identify small molecule agonists of the retinoic acid receptor (RAR) signaling pathway (AID 1159553); conditions: C3RL4 RARE luciferase reporter, agonist, 6 h; activation: at 73.3 µM (top of the series); further: potency means the concentration at half of the fitted maximal effect
Method in brief: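 RARE-luc C3RL4 cells; overnight attachment 37 C/5% CO2; compound (DMSO) 6 hr; luciferase reagent, 30 min RT; luminescence read-out.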

Measured: Potency

Sequence of Retinoic acid receptor RXR-alpha (Homo sapiens) (P19793 whole entry, looked up): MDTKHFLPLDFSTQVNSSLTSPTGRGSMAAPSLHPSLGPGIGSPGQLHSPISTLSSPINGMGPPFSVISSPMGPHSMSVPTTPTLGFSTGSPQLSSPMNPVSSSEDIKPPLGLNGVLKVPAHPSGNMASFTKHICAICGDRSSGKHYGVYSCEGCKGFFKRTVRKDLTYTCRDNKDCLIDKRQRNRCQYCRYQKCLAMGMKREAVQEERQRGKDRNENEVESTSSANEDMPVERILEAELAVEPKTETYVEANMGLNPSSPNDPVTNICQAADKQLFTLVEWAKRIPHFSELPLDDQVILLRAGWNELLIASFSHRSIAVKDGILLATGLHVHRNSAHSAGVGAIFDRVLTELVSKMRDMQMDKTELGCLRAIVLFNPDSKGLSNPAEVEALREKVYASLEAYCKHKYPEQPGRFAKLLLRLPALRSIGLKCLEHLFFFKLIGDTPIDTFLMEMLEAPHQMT

CC(=O)OCC(=O)NCCCOc1cccc(CN2CCCCC2)c1
inactive: [1] | [2] | [3]

Oc1cc2c(cc1O)[C@H]1c3ccc(O)c(O)c3OC[C@@]1(O)C2
active: [5] 55.1 µM
inactive: all other assays above

Cc1cc(C)cc(N)c1
inactive: [1] | [2] | [3]

Nc1ncnc2c1ncn2[C@H]1CC[C@@H](CO)O1
inactive: all assays above

CCC1NC(=O)c2cc(S(N)(=O)=O)c(Cl)cc2N1 (centres undefined)
inactive: [1] | [2] | [3]

CC(C)Nc1cccnc1N1CCN(C(=O)c2cc3cc(NS(C)(=O)=O)ccc3[nH]2)CC1
inactive: all assays above

COC(=O)CCS
inactive: [1] | [2]

Clc1cc(Cl)nc(Cl)n1
inactive: all assays above

CCOC(=O)c1ccc(I)cc1
inactive: all assays above

O=c1cc(-c2ccccc2)oc2ccc3ccccc3c12
inactive: [1]
active: [2] 19.5 µM

CCC=CC#N
inactive: [1] | [2] | [3]

CC(=O)Nc1ccc(C)cc1C
inactive: [1] | [2] | [3]

C/C=C/C=C/C=O
inactive: [1] | [2] | [3]

CC(=O)c1cc2ccccc2s1
inactive: all assays above

CCCCCC[C@@H](O)C/C=C\CCCCCCCC(=O)O
active: [1] 49 µM | [2] 38.9 µM

CCCCN(CCN(CCCC)C(=O)N1CCOCC1)C(=O)N1CCOCC1
not listed: [5]
inactive: all other assays above

O=C(O)CCC(=O)C(=O)O
inactive: all assays above

CCCCN(CCCC)C(C(N)=O)c1ccc(OC)cc1 (centres undefined)
inactive: [1] | [2] | [3]

CCC1CO1 (centres undefined)
inactive: all assays above

OCCOCC#CCOCCO
inactive: [1] | [2] | [3]

O=C(OC(=O)c1ccccc1)c1ccccc1
inactive: [1] | [2]

CC(O)c1ccccc1 (centres undefined)
inactive: all assays above

CCOC(=O)c1ccc(OCCN2C[C@H](O)[C@@H](O)[C@H](O)[C@H]2CO)cc1
inactive: [1] | [2] | [3]

CC1=C(CC=O)C(C)(C)CCC1
inactive: [1] | [2] | [3]

CCOc1ccccc1O[C@H](c1ccccc1)[C@H]1CNCCO1
inactive: [1] | [2] | [3]

C=CC(C)(CCC=C(C)C)OC(=O)CC(C)C (centres undefined)
inactive: all assays above

Oc1cccc(Nc2ccccc2)c1
not listed: [5]
inactive: all other assays above

O=[N+]([O-])c1ccc(Nc2ccc(Nc3ccccc3)c(S(=O)(=O)O)c2)c([N+](=O)[O-])c1
inactive: [1] | [2] | [3]

CC(=O)Oc1ccc([N+](=O)[O-])cc1CCl
active: [5] 68.6 µM
inactive: all other assays above

C=C1C[C@@]23CC[C@H]4[C@@](C)(CCC[C@@]4(C)C(=O)O[C@@H]4O[C@H](CO)[C@@H](O)[C@H](O)[C@H]4O)[C@@H]2CC[C@]1(O[C@@H]1O[C@H](CO)[C@@H](O)[C@H](O[C@@H]2O[C@H](CO)[C@@H](O)[C@H](O)[C@H]2O)[C@H]1O[C@@H]1O[C@H](CO)[C@@H](O)[C@H](O)[C@H]1O)C3
inactive: all assays above

CCCCCCCCOc1ccc(C(=O)O)cc1
active: [1] 19.3 µM
inactive: [2] | [3]

Cc1cc(O)c(C)c(C)c1O
inactive: [1] | [2] | [3]

CCC(=O)OC
inactive: all assays above

Cc1ccc(C(C)(C)O)cc1
inactive: [1] | [2] | [3]

CC(=O)[C@H]1[C@H](C#N)C[C@H]2[C@@H]3CC=C4C[C@@H](O)CC[C@]4(C)[C@H]3CC[C@@]21C
inactive: [1] | [2] | [3]

Cc1cc(O)ccc1O
inactive: [1]
active: [2] 22.1 µM

Cc1[nH]cnc1CN1CCc2c(c3ccccc3n2C)C1=O
inactive: all assays above

CO[C@]1(NC(=O)CSC(F)F)C(=O)N2C(C(=O)O)=C(CSc3nnnn3CCO)CO[C@H]21
inactive: all assays above

O=C(O)c1ccc(OCCCOc2ccc(C(=O)O)cc2)cc1
inactive: [1] | [2] | [3]
